# Data as given in the supplement of paper PMC7156485.
# Several values for one entry are separate records, joined by “and”; a condition that tells them apart may be missing. Equal values may be shown once.
# System: TDF
# Test: H1.0 immunofluorescence intensity relative to DMSO (% of DMSO); higher = stronger H1.0 induction, active = 120 or more
# Conditions: concentration: 10 µM; 24 h
# How it was run: (§1)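 For HCC1569 and TDF cells, compounds at 10 µM were applied for 24 h at 37 °C in triplicate in 384-well plates. Cells were fixed in 3.7% formaldehyde, stained for H1.0 and with DAPI, and imaged at ×10 over six fields per well. The endpoint, H1.0 nuclear intensity or cell number, is shown as percent of the plate control using the median of replicates. Positional effects were smoothed for HCC1569 only.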
# 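Note: TDF is a line of transformed human dermal fibroblasts of mesenchymal origin.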
row,Structure (SMILES),H1.0 immunofluorescence intensity
1,CCC(=O)OC1(C(=O)SCF)C(C)CC2C3CC(F)C4=CC(=O)C=CC4(C)C3(F)C(O)CC21C (stereo not drawn),86.8 (inactive)
2,O=c1[nH]c2ccccc2c2ccccc12 [6(5H)-Phenanthridinone],93.8 (inactive)
3,CCCCCCCCC=CCCCCCCCCC(=O)O [10(Z)-Nonadecenoic acid],95.6 (inactive)
4,Cc1cc(Nc2nc(-c3ccccc3)nc3ccccc23)n[nH]1 [GSK-3 Inhibitor XIII],112 (inactive)
5,CCCCCCCCCCCCCCCCCC(=O)NCC(COP(=O)([O-])OCC[N+](C)(C)C)OC (racemic) [rac-2-Methoxy-3-octadecanamido-1-propylphosphocholine],95.2 (inactive)
6,Nc1sc2c(c1C(=O)c1ccc(Cl)cc1)CCCC2,95 (inactive)
7,O=C(NC(CO)C(O)c1ccc([N+](=O)[O-])cc1)C(Cl)Cl (stereo not drawn) [Chloramphenicol],93.1 (inactive)
8,CC(C)NCC(O)COc1ccc(CC(N)=O)cc1 (stereo not drawn) [R(+)-Atenolol],90.9 (inactive)
9,CSc1ccc2c(c1)N(CCC1CCCCN1C)c1ccccc1S2 (stereo not drawn) [Thioridazine],105 (inactive)
10,Clc1ccc2c(c1)CCc1cccnc1C2=C1CCNCC1 [Desloratadine],109 (inactive)
11,Cc1ccc(C)c(-c2cc(C(F)(F)F)nn2-c2ccc(S(N)(=O)=O)cc2)c1,97.5 (inactive)
12,"c1ccc2c(-c3ccncc3)c[nH]c2c1 [Rho Kinase Inhibitor III, Rockout]",86.9 (inactive)
13,COc1cc2c[n+](C)c3c4cc5c(cc4ccc3c2cc1OC)OCO5.[Cl-],138 (active)
14,Cc1ccccc1-n1c(Cn2nc(-c3cccc(O)c3)c3c(N)ncnc32)nc2cccc(C)c2c1=O,97.7 (inactive)
15,N[C@H](C(=O)O)c1cccc(O)c1 [(S)-3-Hydroxyphenylglycine],102 (inactive)
16,CSC(=N)N.CSC(=N)N.O=S(=O)(O)O [S-Methylisothiourea hemisulfate],93.5 (inactive)
17,O=S(=O)(NCCNCC=Cc1ccc(Br)cc1)c1cccc2cnccc12,93.6 (inactive) and 99.1 (inactive)
18,CN1CCCN=C1C=Cc1cccs1.O=C(O)c1cc2ccccc2c(Cc2c(O)c(C(=O)O)cc3ccccc23)c1O [Pyrantel Pamoate],88.8 (inactive)
19,O=C(O)COC(=O)Cc1ccccc1Nc1c(Cl)cccc1Cl [Aceclofenac],95.3 (inactive)
20,O=C(CCCCCCC(=O)Nc1ccccc1)NO,121 (active)
21,CN1c2cc3c(cc2N=C(c2ccc(C(=O)O)cc2)c2ccccc21)C(C)(C)CCC3(C)C,93.8 (inactive)
22,CC(O)CCCC(O)C=CC1C(O)CC(O)C1CC=CCCCC(=O)O [19(R)-Hydroxy-prostaglandin F2a],93.3 (inactive)
23,O=[N+]([O-])c1cccc2c(Br)[nH]nc12 [3-Bromo-7-nitroindazole],103 (inactive)
24,COc1cc(C(O)CO)ccc1OS(=O)(=O)[O-].[K+] (stereo not drawn) [MHPG sulfate potassium],89.9 (inactive)
25,C=C[C@]1(C)C[C@@H](OC(=O)CO)[C@]2(C)[C@H](C)CC[C@]3(CCC(=O)[C@H]32)[C@@H](C)[C@@H]1O,106 (inactive)
26,COc1cc(C(=O)OCCCN2CCCN(CCCOC(=O)c3cc(OC)c(OC)c(OC)c3)CC2)cc(OC)c1OC [Dilazep],103 (inactive)
27,CCCCCCCCC=CCCCCCCCC(=O)O [9(E)-Octadecenoic acid],94.9 (inactive)
28,CC(CCc1ccccc1)NCC(O)c1ccc(O)c(C(N)=O)c1.Cl (stereo not drawn) [Labetalol hydrochloride],83.5 (inactive)

# System: HCC1569
# Test: H1.0 immunofluorescence intensity relative to DMSO (% of DMSO); higher = stronger H1.0 induction, active = 140 or more
# Conditions: concentration: 10 µM; 24 h
# How it was run: as §1
row,Structure (SMILES),H1.0 immunofluorescence intensity
1,O=C(Nc1ccccc1)c1cc([N+](=O)[O-])ccc1Cl,97.9 (inactive)
2,N#CC(=Cc1ccc(O)c(O)c1)C(=O)NCc1ccccc1,121 (inactive)
3,Cc1cccc(C=Cc2ccccc2)n1,100 (inactive)
4,CC(C)[N+](C)(CCOC(=O)C1c2ccccc2Oc2ccccc21)C(C)C.[Br-] [Propantheline bromide],96.9 (inactive)
5,CC(C)(S)[C@H](N)C(=O)O [L-Penicillamine],90.8 (inactive)
6,CCCCCCCCCCCCCCCC(=O)OC(CC(=O)O)C[N+](C)(C)C.[Cl-] (racemic) [Palmitoyl-DL-Carnitine chloride],110 (inactive)
7,O=C(OC1Cc2c(O)cc(O)cc2OC1c1cc(O)c(O)c(O)c1)c1cc(O)c(O)c(O)c1 (stereo not drawn) [Epigallocatechin gallate],100 (inactive)
8,Cl.Clc1ccc2nsnc2c1NC1=NCCN1 [Tizanidine.HCl],83.4 (inactive)
9,FC(F)(F)c1cc(NC(=S)Nc2ccc(Br)cc2-c2nn[nH]n2)cc(C(F)(F)F)c1,120 (inactive)
10,"Oc1cc(O)c2c(c1)OC(c1ccc(O)c(O)c1)C(O)C2 (single isomer, unassigned; (+)) [(+)-Catechine]",88.4 (inactive)
11,"Br.Br.N=C(N)SCCc1cccc(CCSC(=N)N)c1 [1,3-PBIT dihydrobromide]",98.4 (inactive)
12,"CC=C1C2C=C(C)CC1(N)c1ccc(=O)[nH]c1C2 (single isomer, unassigned; (-)) [(-)-Huperazine]",84.1 (inactive)
13,CCC(=O)OC1(C(=O)SCF)C(C)CC2C3CC(F)C4=CC(=O)C=CC4(C)C3(F)C(O)CC21C (stereo not drawn),116 (inactive)
14,O=c1[nH]c2ccccc2c2ccccc12 [6(5H)-Phenanthridinone],104 (inactive)
15,CCCCCCCCC=CCCCCCCCCC(=O)O [10(Z)-Nonadecenoic acid],106 (inactive)
16,Cc1cc(Nc2nc(-c3ccccc3)nc3ccccc23)n[nH]1 [GSK-3 Inhibitor XIII],182 (active)
17,CCCCCCCCCCCCCCCCCC(=O)NCC(COP(=O)([O-])OCC[N+](C)(C)C)OC (racemic) [rac-2-Methoxy-3-octadecanamido-1-propylphosphocholine],101 (inactive)
18,Nc1sc2c(c1C(=O)c1ccc(Cl)cc1)CCCC2,98.9 (inactive)
19,O=C(NC(CO)C(O)c1ccc([N+](=O)[O-])cc1)C(Cl)Cl (stereo not drawn) [Chloramphenicol],112 (inactive)
20,CC(C)NCC(O)COc1ccc(CC(N)=O)cc1 (stereo not drawn) [R(+)-Atenolol],95.4 (inactive)

row,Structure (SMILES),H1.0 immunofluorescence intensity
1,CSc1ccc2c(c1)N(CCC1CCCCN1C)c1ccccc1S2 (stereo not drawn) [Thioridazine],133 (inactive)
2,Clc1ccc2c(c1)CCc1cccnc1C2=C1CCNCC1 [Desloratadine],108 (inactive)
3,Cc1ccc(C)c(-c2cc(C(F)(F)F)nn2-c2ccc(S(N)(=O)=O)cc2)c1,101 (inactive)
4,"c1ccc2c(-c3ccncc3)c[nH]c2c1 [Rho Kinase Inhibitor III, Rockout]",118 (inactive)
5,COc1cc2c[n+](C)c3c4cc5c(cc4ccc3c2cc1OC)OCO5.[Cl-],106 (inactive)
6,Cc1ccccc1-n1c(Cn2nc(-c3cccc(O)c3)c3c(N)ncnc32)nc2cccc(C)c2c1=O,103 (inactive)
7,N[C@H](C(=O)O)c1cccc(O)c1 [(S)-3-Hydroxyphenylglycine],100 (inactive)
8,CSC(=N)N.CSC(=N)N.O=S(=O)(O)O [S-Methylisothiourea hemisulfate],96.7 (inactive)
9,O=S(=O)(NCCNCC=Cc1ccc(Br)cc1)c1cccc2cnccc12,84.2 (inactive) and 136 (inactive)
10,CN1CCCN=C1C=Cc1cccs1.O=C(O)c1cc2ccccc2c(Cc2c(O)c(C(=O)O)cc3ccccc23)c1O [Pyrantel Pamoate],115 (inactive)
11,O=C(O)COC(=O)Cc1ccccc1Nc1c(Cl)cccc1Cl [Aceclofenac],103 (inactive)
12,O=C(CCCCCCC(=O)Nc1ccccc1)NO,100 (inactive)
13,CN1c2cc3c(cc2N=C(c2ccc(C(=O)O)cc2)c2ccccc21)C(C)(C)CCC3(C)C,112 (inactive)
14,CC(O)CCCC(O)C=CC1C(O)CC(O)C1CC=CCCCC(=O)O [19(R)-Hydroxy-prostaglandin F2a],95.9 (inactive)
15,O=[N+]([O-])c1cccc2c(Br)[nH]nc12 [3-Bromo-7-nitroindazole],91.9 (inactive)
16,COc1cc(C(O)CO)ccc1OS(=O)(=O)[O-].[K+] (stereo not drawn) [MHPG sulfate potassium],121 (inactive)
17,C=C[C@]1(C)C[C@@H](OC(=O)CO)[C@]2(C)[C@H](C)CC[C@]3(CCC(=O)[C@H]32)[C@@H](C)[C@@H]1O,95.9 (inactive)
18,COc1cc(C(=O)OCCCN2CCCN(CCCOC(=O)c3cc(OC)c(OC)c(OC)c3)CC2)cc(OC)c1OC [Dilazep],91.6 (inactive)
19,CCCCCCCCC=CCCCCCCCC(=O)O [9(E)-Octadecenoic acid],101 (inactive)
20,CC(CCc1ccccc1)NCC(O)c1ccc(O)c(C(N)=O)c1.Cl (stereo not drawn) [Labetalol hydrochloride],99.3 (inactive)
